From the supplement of paper PMC6607015
Counter-ions that a name gives are not always drawn.

What was measured:
Settings in all cases: compound concentration in added solution (µM; 5 µl added to 20 µl cells): 10; 18 h
A431 [1] = assay: LBPA endosome anti-LBPA integrated intensity (sum per cell), Z-score; higher = more LBPA staining
Procedure, shortened: (§1)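 After 18 h on 5 µl of 10 µM compound solution in duplicate 384-well imaging plates, HeLa MZ or A431 cells, seeded at 3,500 per well in 20 µl, were fixed with 4% PFA. They were then labelled with 6C4 anti-LBPA antibody, filipin, propidium iodide and CellTracker green, and four 20× fields were recorded per well. Integrated LBPA or filipin intensity per cell, whole-cell or within LBPA endosomes, came from MetaXpress segmentation and was normalised to Z-scores in AcuityXpress.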

HeLa MZ [2] = assay: as above
Procedure, shortened: as §1

A431 [3] = assay: whole-cell filipin (free cholesterol) integrated intensity, Z-score; higher = more cholesterol staining
Procedure, shortened: as §1

HeLa MZ [4] = assay: as above
Procedure, shortened: as §1

A431 [5] = assay: filipin (cholesterol) integrated intensity within LBPA endosomes, Z-score; higher = more cholesterol in LBPA endosomes
Procedure, shortened: as §1

HeLa MZ [6] = assay: as above
Procedure, shortened: as §1

| SMILES | LBPA endosome anti-LBPA integrated intensity (z-score) (A431 [1]) | LBPA endosome anti-LBPA integrated intensity (z-score) (HeLa MZ [2]) | whole-cell filipin (z-score) (A431 [3]) | whole-cell filipin (z-score) (HeLa MZ [4]) | filipin (z-score) (A431 [5]) | filipin (z-score) (HeLa MZ [6]) |
| --- | --- | --- | --- | --- | --- | --- |
| CCc1c2c(nc3ccc(OC(=O)N4CCC(N5CCCCC5)CC4)cc13)-c1cc3c(c(=O)n1C2)COC(=O)[C@]3(O)CC [Irinotecan Hydrochloride] | 0.102 | 3.21 | 3.24 | 3.96 | 0.0471 | -0.0232 |
| C/C(=C(\CCOP(=O)(O)O)SC(=O)c1ccccc1)N(C=O)Cc1cnc(C)nc1N [Benfotiamine] | -0.532 | -0.653 | -0.469 | -0.157 | -0.411 | -0.31 |
| CS(=O)(=O)Nc1ccc([N+](=O)[O-])cc1Oc1ccccc1 [Nimesulide] | -0.535 | -0.741 | -0.718 | -0.259 | -0.551 | -0.716 |
| N#Cc1ccc(C(c2ccc(C#N)cc2)n2cncn2)cc1 [Letrozole] | -0.371 | 0.276 | 0.375 | 0.337 | -0.552 | -0.548 |
| COCC(=O)Nc1c(I)c(C(=O)NCC(O)CO)c(I)c(C(=O)N(C)CC(O)CO)c1I (configuration not stated) [Iopromide] | -0.665 | -1.68 | -0.559 | -0.164 | -0.527 | -0.574 |
| CNC1(C)C2CCC(C2)C1(C)C (configuration not stated) [Mecamylamine hydrochloride] | -0.608 | -1.35 | -0.41 | -0.324 | -0.495 | -0.557 |
| CCSc1ccc2c(c1)N(CCCN1CCN(C)CC1)c1ccccc1S2 [Thiethylperazine dimalate] | 3.37 | 1.8 | -0.311 | -0.392 | 1.25 | 1.79 |
| COc1ccc2c(c1)c(CC(=O)O)c(C)n2C(=O)c1ccc(Cl)cc1 [Indomethacin] | -0.426 | 0.408 | -0.694 | -0.518 | -0.524 | -0.49 |
| CC[C@@H]1C(=O)OC[C@@H]1Cc1cncn1C [Pilocarpine nitrate] | -0.402 | -0.0375 | -0.715 | -0.63 | -0.502 | -0.573 |
| Cc1c(Nc2ncccc2C(=O)O)cccc1C(F)(F)F [Flunixin meglumine] | -0.51 | -0.897 | -0.493 | -0.611 | -0.459 | -0.549 |
| CC1(C)S[C@@H]2[C@H](NC(=O)[C@H](N)c3ccccc3)C(=O)N2[C@H]1C(=O)O [Ampicillin trihydrate] | -0.606 | -0.403 | -0.896 | -0.707 | -0.569 | -0.702 |
| Fc1ccc(C(c2ccc(F)cc2)N2CCN(C/C=C/c3ccccc3)CC2)cc1 [Flunarizine dihydrochloride] | 0.53 | -0.311 | 0.301 | -0.958 | 0.627 | 0.163 |
